Experimental data published in ChEMBL document CHEMBL5724796, “Tm Shift (DSF) assay results for EUbOPEN Chemogenomics Library” (2024).
Residues, ends and D or L forms follow the SMILES beside them. *: point of attachment. Cbz = O=C(OCc1ccccc1)*; Boc = CC(C)(C)OC(=O)*; CH2F = FC*

Experiments:
Conditions in all cases: Compound concentration 20.0 uM
[1] = biological target: Tyrosine-protein kinase ABL1 (Homo sapiens) (UniProt P00519)
[2] = biological target: Bromodomain-containing protein 4 (Homo sapiens) (UniProt O60885)
[3] = biological target: Cyclin-dependent kinase 2 (Homo sapiens) (UniProt P24941)
[4] = biological target: Casein kinase I isoform delta (Homo sapiens) (UniProt P48730)
Chain of Casein kinase I isoform delta (Homo sapiens) (P48730 whole entry, looked up, canonical isoform): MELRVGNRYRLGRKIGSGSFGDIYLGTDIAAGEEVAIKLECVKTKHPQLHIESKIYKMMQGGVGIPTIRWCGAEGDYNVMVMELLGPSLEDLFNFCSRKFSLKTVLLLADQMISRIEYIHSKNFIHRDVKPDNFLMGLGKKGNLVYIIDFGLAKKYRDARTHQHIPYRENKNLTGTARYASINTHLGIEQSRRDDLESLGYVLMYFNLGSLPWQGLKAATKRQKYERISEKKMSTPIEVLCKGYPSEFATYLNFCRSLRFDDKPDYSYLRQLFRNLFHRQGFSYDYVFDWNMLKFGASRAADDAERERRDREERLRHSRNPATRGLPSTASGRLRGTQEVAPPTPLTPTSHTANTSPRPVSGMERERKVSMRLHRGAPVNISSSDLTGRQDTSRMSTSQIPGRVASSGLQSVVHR

[5] = biological target: Glycogen synthase kinase-3 beta (Homo sapiens) (UniProt P49841)
Chain of Glycogen synthase kinase-3 beta (Homo sapiens) (P49841 whole entry, looked up): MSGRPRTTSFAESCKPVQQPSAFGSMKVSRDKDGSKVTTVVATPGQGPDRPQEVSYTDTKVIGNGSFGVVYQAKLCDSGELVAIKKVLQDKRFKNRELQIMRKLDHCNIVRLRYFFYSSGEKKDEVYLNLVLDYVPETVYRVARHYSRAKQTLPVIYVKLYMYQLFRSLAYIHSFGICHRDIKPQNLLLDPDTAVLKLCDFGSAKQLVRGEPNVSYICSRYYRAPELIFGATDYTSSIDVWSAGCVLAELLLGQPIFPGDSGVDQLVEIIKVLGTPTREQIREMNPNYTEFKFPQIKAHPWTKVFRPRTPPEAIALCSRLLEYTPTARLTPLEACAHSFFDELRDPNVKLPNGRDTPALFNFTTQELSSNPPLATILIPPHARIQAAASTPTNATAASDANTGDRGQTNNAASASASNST

[6] = biological target: Mitogen-activated protein kinase 1 (Homo sapiens) (UniProt P28482)
Chain of Mitogen-activated protein kinase 1 (Homo sapiens) (P28482 whole entry): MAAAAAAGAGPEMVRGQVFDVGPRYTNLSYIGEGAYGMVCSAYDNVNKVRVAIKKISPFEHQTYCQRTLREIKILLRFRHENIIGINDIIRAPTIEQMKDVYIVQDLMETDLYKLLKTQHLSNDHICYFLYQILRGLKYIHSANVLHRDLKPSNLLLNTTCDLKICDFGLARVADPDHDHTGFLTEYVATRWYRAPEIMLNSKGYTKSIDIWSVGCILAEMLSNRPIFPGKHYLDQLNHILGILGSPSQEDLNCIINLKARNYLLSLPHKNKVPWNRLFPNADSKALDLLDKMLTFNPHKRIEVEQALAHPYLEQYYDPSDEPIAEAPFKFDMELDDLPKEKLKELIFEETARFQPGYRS

[7] = biological target: T1, Aurora kinase A (Homo sapiens) (UniProt O14965)
T1 sequence (whole entry): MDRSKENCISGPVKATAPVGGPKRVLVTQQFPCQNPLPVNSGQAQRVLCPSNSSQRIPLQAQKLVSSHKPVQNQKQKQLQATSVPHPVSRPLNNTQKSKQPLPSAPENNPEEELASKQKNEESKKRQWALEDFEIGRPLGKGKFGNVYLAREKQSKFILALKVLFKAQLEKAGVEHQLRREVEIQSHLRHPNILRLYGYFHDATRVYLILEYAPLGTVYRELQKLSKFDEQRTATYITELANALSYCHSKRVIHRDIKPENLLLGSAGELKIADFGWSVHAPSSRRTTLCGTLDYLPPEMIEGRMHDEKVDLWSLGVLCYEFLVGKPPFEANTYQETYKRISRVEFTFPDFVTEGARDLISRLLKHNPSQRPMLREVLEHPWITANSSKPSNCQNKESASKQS

[8] = biological target: T2, Transcription intermediary factor 1-alpha (Homo sapiens) (UniProt O15164)
T2 sequence (whole entry): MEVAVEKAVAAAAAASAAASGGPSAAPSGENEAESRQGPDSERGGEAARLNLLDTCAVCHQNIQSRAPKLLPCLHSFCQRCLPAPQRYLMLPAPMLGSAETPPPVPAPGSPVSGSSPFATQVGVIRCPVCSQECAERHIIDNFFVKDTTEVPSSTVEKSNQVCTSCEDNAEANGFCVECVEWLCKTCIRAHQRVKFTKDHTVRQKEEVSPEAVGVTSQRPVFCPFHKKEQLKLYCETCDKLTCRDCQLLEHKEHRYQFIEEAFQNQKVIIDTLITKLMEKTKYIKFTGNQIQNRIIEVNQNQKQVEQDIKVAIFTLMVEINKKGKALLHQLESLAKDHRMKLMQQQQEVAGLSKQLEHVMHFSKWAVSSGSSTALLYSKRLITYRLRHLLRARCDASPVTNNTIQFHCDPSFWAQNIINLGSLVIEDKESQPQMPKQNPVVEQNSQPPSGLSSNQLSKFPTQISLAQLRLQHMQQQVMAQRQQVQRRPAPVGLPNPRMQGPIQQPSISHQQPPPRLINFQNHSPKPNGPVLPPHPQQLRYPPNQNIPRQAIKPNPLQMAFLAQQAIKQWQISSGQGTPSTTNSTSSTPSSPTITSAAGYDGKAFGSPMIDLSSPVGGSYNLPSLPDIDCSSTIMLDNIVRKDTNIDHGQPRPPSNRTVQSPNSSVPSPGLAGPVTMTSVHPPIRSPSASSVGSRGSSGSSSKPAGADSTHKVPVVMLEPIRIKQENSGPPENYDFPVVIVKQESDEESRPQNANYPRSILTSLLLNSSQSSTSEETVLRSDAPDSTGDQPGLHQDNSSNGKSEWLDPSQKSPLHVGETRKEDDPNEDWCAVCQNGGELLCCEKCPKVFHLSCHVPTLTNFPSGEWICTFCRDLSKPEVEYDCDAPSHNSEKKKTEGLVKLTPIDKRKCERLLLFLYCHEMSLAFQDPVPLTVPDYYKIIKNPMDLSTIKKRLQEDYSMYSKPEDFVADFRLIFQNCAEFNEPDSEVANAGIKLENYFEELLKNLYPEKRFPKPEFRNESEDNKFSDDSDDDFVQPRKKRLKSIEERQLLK

Chain of Tyrosine-protein kinase ABL1 (Homo sapiens) (P00519 whole entry): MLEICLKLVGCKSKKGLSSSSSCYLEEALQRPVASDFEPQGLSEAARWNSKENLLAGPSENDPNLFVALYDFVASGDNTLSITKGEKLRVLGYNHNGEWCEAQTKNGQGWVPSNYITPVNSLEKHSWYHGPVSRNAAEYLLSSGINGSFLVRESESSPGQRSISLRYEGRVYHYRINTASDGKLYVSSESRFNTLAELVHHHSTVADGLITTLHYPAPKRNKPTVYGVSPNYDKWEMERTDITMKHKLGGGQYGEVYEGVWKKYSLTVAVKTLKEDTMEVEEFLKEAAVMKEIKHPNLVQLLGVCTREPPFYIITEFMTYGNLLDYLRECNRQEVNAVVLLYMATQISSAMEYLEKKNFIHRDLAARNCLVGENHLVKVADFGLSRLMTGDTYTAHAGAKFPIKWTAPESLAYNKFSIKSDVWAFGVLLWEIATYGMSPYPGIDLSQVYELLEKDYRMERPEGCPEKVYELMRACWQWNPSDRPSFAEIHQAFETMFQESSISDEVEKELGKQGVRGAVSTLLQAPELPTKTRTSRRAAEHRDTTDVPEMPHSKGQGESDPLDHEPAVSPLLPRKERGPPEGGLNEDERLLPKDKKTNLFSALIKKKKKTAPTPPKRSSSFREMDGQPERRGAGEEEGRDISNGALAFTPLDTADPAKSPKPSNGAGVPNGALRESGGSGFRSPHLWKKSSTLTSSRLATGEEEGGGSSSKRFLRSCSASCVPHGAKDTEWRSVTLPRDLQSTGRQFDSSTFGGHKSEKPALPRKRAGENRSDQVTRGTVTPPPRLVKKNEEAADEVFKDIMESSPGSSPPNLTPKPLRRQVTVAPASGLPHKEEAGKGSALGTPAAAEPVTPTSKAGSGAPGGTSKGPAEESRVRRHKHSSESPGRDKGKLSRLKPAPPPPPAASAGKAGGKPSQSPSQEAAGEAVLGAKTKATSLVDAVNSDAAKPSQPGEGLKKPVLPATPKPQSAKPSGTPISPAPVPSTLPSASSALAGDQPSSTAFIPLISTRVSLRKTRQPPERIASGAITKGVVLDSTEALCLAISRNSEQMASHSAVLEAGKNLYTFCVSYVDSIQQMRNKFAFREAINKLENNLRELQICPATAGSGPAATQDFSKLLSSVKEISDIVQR

Compound | ΔTm [1] [°C] | ΔTm [2] [°C] | ΔTm [3] [°C] | ΔTm [4] [°C] | ΔTm [5] [°C] | ΔTm [6] [°C] | ΔTm [7] [°C] | ΔTm [8] [°C] | ΔTm ([1]; Protein concentration 2.0 uM) [°C]
COc1cccc(-c2nccc3c2CN(c2ccccc2)C3=O)c1 | 0.76 | -1.35 | -1.3 | 0.41 | -2.56 | -4.49 | -4.93 | -1.44 | 
O=C(O)/C(S)=C/c1ccc(I)cc1 | 0.07 | -3.45 | -1.16 | -0.16 | -8.42 | -1.42 | 0.99 | -0.27 | 
CC(C)(C)OC(=O)N1CCC[C@H]1C(=O)N1CCC[C@H]1C=O (Boc-Pro-Pro-aldehyde) | 0.36 | -1.7 | 0.06 | -0.53 | -0.11 | 0.63 | -2.5 | -0.63 | 
N=C(N)N/N=C/c1cccc(Cl)c1Cl | 0.36 | -1.26 | -0.05 | 0.55 | -0.98 | 0.2 | -0.81 | -0.47 | 
CCn1ncc2c(NC3CCOCC3)c(-c3nnc(Cc4sc(C)nc4C)o3)cnc21 | 0.37 | -1.68 | -0.03 | 0.21 | -0.23 | 0.54 | -2.35 | 0.22 | 
COc1ncc(C)cc1CC[C@@](O)(CC(=O)O)C(=O)O | 0.5 | -1.94 | 0.22 | -0.36 | 0.4 | 0.35 | -1.39 | -0.23 | 
Cc1ncc(Cl)cc1NCc1ccc(C(=O)N[C@@H](CC2CCCC2)C(=O)NC2CC2)s1 |  | -3.44 | -0.15 | -0.05 | 10.5 | -3.12 | 7.63 | 2.21 | 2
CCOCC1(COCC)CCC(c2n[nH]cc2CN(C)CCNC)CC1 | 0.58 | -1.39 | -0.06 | 0.56 | -1.08 | 0.33 | -0.08 | -1.29 | 
CNc1nccc(CN(CC2CCNCC2)S(=O)(=O)c2ccc(S(=O)(=O)N(Cc3ccc(Cl)cc3)C3CCCC3)cc2)n1 | 0.85 | -3.15 | 0.06 | 0.31 | 0.43 | 0.57 | -2.49 | -0.52 | 
O=C(C[C@@H](C(F)F)n1ccc(F)n1)N1CCC(O)(Cn2cnc3c(cnn3-c3ccc(F)cc3)c2=O)CC1 | 0.8 | -3.01 | 0.2 | 0.03 | -0.6 | 0.27 | -2.33 | 1.94 | 
CCN1C(C)(C)CC(Oc2ccc(C(=O)Nc3ccc(NC(=O)Nc4cc(C(C)(C)C)on4)cc3)nc2)CC1(C)C | 1.14 | -1.48 | 0.38 | 0.21 | 0.25 | -3.48 | 0.68 | -0.32 | 
O=C(C1CC1)N1CCN(Cn2sc3ccccc3c2=O)CC1 | -7.31 | -4.76 | -3.3 | -0.26 | 0 | -4.19 | -1.92 | 0 | 
Cc1sc(C(=O)c2cncnc2N[C@@H]2C[C@H](COS(N)(=O)=O)[C@@H](O)C2)cc1[C@@H]1NCCc2ccc(Cl)cc21 | 0.03 | -0.2 | -0.03 | -0.1 | -1.26 | 0.53 | -1.12 | 0.42 | 
CN1C(=O)c2c(nn(Cc3ccc(-c4cccc(F)n4)cc3)c2Nc2ccccc2)N2C1=N[C@@H]1CCC[C@@H]12 | 0.2 | 0.64 | -0.42 | -0.09 | 2.76 | 0.5 | -0.82 | 0.46 | 
CC#CCn1c(N2CCC[C@@H](N)C2)nc2c1c(=O)n(Cc1nc(C)c3ccccc3n1)c(=O)n2C | -0.11 | 0.18 | -0.01 | -0.33 | -0.82 | 0.06 | -0.13 | -0.79 | 
COC(=O)CC[C@H](NC(=O)[C@H](Cc1c[nH]c2ccccc12)NC(=O)OCc1ccccc1)C(=O)N[C@@H](Cc1cnc[nH]1)C(=O)N[C@@H](CC(=O)OC)C(=O)CF (Cbz-WE(OMe)HD(OMe)-CH2F) | 0.62 | -1.63 | 0.18 | 0.21 | -0.68 | -0.1 | -0.45 | -0.87 | 
N[C@@H](CCNCc1ccc(Cl)cc1)C(=O)N1CCCCC1 | 0.49 | -3.21 | 0 | -0.34 | -0.21 | 0.19 | -2.45 | 0.39 | 
CC#C[C@]1(O)CC[C@H]2[C@@H]3CCC4=CC(=O)CCC4=C3[C@@H](c3ccc(N(C)C)cc3)C[C@@]21C | 0.11 | -2.39 | -0.02 | 0.02 | -1.3 | -0.7 | -1.55 | -0.92 | 
C=C(C)[C@@H](CC=C(C)C)C[C@@]12C[C@@H](CC=C(C)C)C(C)(C)[C@@](CC=C(C)C)(C(=O)C(C(=O)c3ccc(O)c(O)c3)=C1O)C2=O | 0.52 | -5.01 | -3.75 | 0.51 | -0.68 | -6.65 | 0.51 | -0.01 | 
